Screening results deposited in PubChem BioAssay by National Center for Advancing Translational Sciences (NCATS).
ELG1 DNA repair: ELG1-dependent DNA repair inhibition; HEK293T ELG1-luciferase reporter, luminescence, 16 h; DNA damage induced by 5-fluorouridine; Potency, µM (titrated, usually from 46.1 µM), usual class: inhibitors; actives 2.3% (n = 330,000); note: nearly all actives have a fitted effect of over 55% in size
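5-Fluorouridine DNA damage + compound/DMSO, 2,000 cells/well, 16 h, 37 °C/5% CO2. ONE-Glo, 30 min RT, luminescence. Readout = decrease in reporter signal.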
IL-1B inflam inh: inflammasome signaling inhibition, IL-1 beta readout. THP-1 LPS/ATP IL-1B secretion, AlphaLISA, 16 h; hits give low values. activity change, % at 57.5 µM. actives 4.7% (n = 360,000). AID 743279; in the data active = activity change below about -50%; inconclusive = mostly about -30% to -49%
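THP-1 cells pretreated 1 hr with compounds (up to 57.5 uM final), then stimulated with LPS (250 ng/mL final) plus ATP (1.25 mM final); secreted IL-1B measured by AlphaLISA after 16 hr, decreased signal indicating inhibition.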
TDP1 cell noCPT: qHTS for Inhibitors of human tyrosyl-DNA phosphodiesterase 1 (TDP1): qHTS in cells in absence of CPT; actives 15% (n = 420,000); Potency, µM (series often up to 46.2 µM), usual class: inhibitors; DT40 Tdp1-/- hTDP1 cells, no CPT, ATP luminescence, 48 h; note: nearly all actives have a fitted effect of over 55% in size
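A cellular qHTS used chicken DT40 cells lacking endogenous Tdp1 but carrying stably transfected human TDP1. Compounds were applied without camptothecin, and cell growth kinetics were judged by ATP-dependent luminescence after ≥48 hr.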
RORgamma inh: inhibitors of mouse ROR gamma transcriptional activity. P51450. Drosophila S2 Gal4-RORgamma UAS-luciferase reporter, 20 h. Potency, µM (series often up to 53.6 µM), actives largely listed as inhibitors. actives 5.4% (n = 310,000). AID 2551; note: nearly all actives have a fitted effect of over 60% in size
Target sequence (P51450 whole entry, looked up, the tested form may be a part): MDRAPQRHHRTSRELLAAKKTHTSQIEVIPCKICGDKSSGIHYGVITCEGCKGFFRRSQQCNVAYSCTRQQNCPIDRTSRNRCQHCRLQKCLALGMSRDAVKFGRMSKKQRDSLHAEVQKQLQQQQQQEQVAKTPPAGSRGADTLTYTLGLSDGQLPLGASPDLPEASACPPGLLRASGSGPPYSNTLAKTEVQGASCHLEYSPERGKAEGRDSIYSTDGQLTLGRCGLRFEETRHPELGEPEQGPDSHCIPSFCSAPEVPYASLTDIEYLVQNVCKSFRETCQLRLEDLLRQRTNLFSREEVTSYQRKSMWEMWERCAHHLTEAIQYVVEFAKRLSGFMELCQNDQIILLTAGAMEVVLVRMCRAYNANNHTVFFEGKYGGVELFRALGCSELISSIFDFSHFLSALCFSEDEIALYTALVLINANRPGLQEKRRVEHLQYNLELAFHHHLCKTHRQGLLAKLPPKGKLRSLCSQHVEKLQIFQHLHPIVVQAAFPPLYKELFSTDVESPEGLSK
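Using a luciferase readout, inhibitors were identified by reduced reporter activity in Drosophila cells coexpressing a copper-inducible Gal4–ROR gamma fusion and UAS-driven Photinus luciferase, incubated 20 hr after 700 uM copper sulfate.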
VP16 counter: counter-screen for ROR gamma inhibitors: Gal4-VP16 reporter; actives 3.5% (n = 310,000); Drosophila S2 Gal4-VP16 UAS-luciferase, luminescence, 20 h; AID 2546; Potency, µM (doses to about 53.6 µM), hits mostly inhibitors;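 note: Gal4-VP16 expression switched on by copper sulfate through the metallothionein promoter; nearly all actives have a fitted effect of over 50% in size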
DT40 TDP1 CPT: growth inhibition of DT40 Tdp1-/-;hTDP1 cells with camptothecin (screen for TDP1 inhibitors); chicken DT40 Tdp1-/-;hTDP1 cells + 20 nM CPT, ATP luminescence, 48 h; Potency, µM (doses to about 46.2 µM), hits mostly inhibitors; actives 12% (n = 420,000); AID 686979; note: nearly all actives have a fitted effect of over 55% in size
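Chicken DT40 Tdp1-/- cells complemented with human TDP1, 400 cells/well, exposed to compounds plus 20 nM camptothecin for at least 48 h at 37 C; viability read as ATP content by CellTiter-Glo luminescence.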
Of the large screens only hits and unclear results are named; the others gave an inactive call. A selection: hits, their analogues and other compounds. The true share with any hit is near 21%. Unless noted, calls come from the whole dose curve; as a rule, active = well fitted curve in the direction sought with a large enough effect; inconclusive = small, poorly fitted or top-dose-only effect, or another doubt; inactive = no such curve, though single readings can be large; an effect the other way counts as inactive or inconclusive.

CCN1C(=S)N[C@@H](c2ccccc2)C(C(=O)OC)=C1C	ELG1 DNA repair inconclusive, RORgamma inh 3.2µM, VP16 counter inconclusive, DT40 TDP1 CPT inconclusive
CCOC(=O)C1(C(=O)OCC)COC(=O)C1CN1Cc2cc3ccccc3nc2C1 (stereo unspecified)	TDP1 cell noCPT 9.2µM, DT40 TDP1 CPT 10.3µM (no result: ELG1 DNA repair, RORgamma inh, VP16 counter)
COC(=O)[C@]12CCCCC=C1N(Cc1cccc3ccccc13)C(=O)[C@H](CC(=O)N1CCN(C(=O)c3ccco3)CC1)C2	TDP1 cell noCPT inconclusive, DT40 TDP1 CPT inconclusive (no result: ELG1 DNA repair, RORgamma inh, VP16 counter)
Clc1ccc(SCc2cn3ccsc3n2)cc1	ELG1 DNA repair inconclusive
CCN(CC)S(=O)(=O)c1ccc2c(c1)c(=O)c(C(=O)N1CCN(c3cc(C)ccc3C)CC1)cn2C	TDP1 cell noCPT inconclusive (no result: ELG1 DNA repair, IL-1B inflam inh, RORgamma inh, VP16 counter)
Cc1ccc(N2C(=O)C3C4C=CC(CNC(=S)Nc5ccc(F)cc5)(O4)C3C2=O)cc1 (stereo unspecified)	TDP1 cell noCPT 18µM, RORgamma inh 4.5µM, VP16 counter 4µM, DT40 TDP1 CPT inconclusive
C=C(C)C(=O)N1CC2(CC(c3cccc(NC(=O)COc4ccc(Cl)cc4)c3)=NO2)C[C@@H]1C(N)=O (stereo partly specified)	IL-1B inflam inh inconclusive, TDP1 cell noCPT inconclusive, DT40 TDP1 CPT inconclusive
COc1ccc2cc(C(=O)C3CCCN(Cc4cnc(C)s4)C3)ccc2c1 (stereo unspecified)	IL-1B inflam inh -66, TDP1 cell noCPT 16µM, RORgamma inh inconclusive, DT40 TDP1 CPT 23µM
Oc1ccc2sc(-c3ccccc3O)c(-c3ccc(OCCN4CCCCC4)cc3)c2c1	TDP1 cell noCPT inconclusive, DT40 TDP1 CPT 21µM (no result: ELG1 DNA repair, RORgamma inh, VP16 counter)
CCOc1ccccc1NC(=O)Cn1c(=O)n(CCC(C)C)c(=O)c2cccnc21	none (no result: ELG1 DNA repair, IL-1B inflam inh, RORgamma inh, VP16 counter)
COc1ccc(NC(=O)Nc2ccc3nc([C@@H]4O[C@H](CO)[C@@H](O)[C@H](O)[C@H]4O)[nH]c3c2)cc1OC1CCCC1	none (no result: ELG1 DNA repair, RORgamma inh, VP16 counter)
CC(C)c1ccc2c(c1)C(c1ccc(N3CCOCC3)cc1)=NNC(c1cccs1)=N2	ELG1 DNA repair inconclusive, TDP1 cell noCPT inconclusive, DT40 TDP1 CPT inconclusive
O=C(CN1CCCC1)Nc1cc(C(F)(F)F)ccc1Cl	none
COc1ccc(-c2nc3n(c(=O)c2C#N)CCS3)cc1	none
COc1cc(/C=C2\SC(=O)NC2=O)ccc1Oc1ccc([N+](=O)[O-])cn1	ELG1 DNA repair 21µM, TDP1 cell noCPT inconclusive, RORgamma inh inconclusive, VP16 counter inconclusive
Cn1nnnc1SCCNCc1cc(Cl)ccc1OCc1ccccc1	TDP1 cell noCPT 23µM, VP16 counter inconclusive, DT40 TDP1 CPT 26µM
CCOC(=O)NC(NC(=S)Nc1ccccc1[N+](=O)[O-])C(Cl)(Cl)Cl (stereo unspecified)	TDP1 cell noCPT inconclusive, DT40 TDP1 CPT inconclusive
C[C@@H](C(=O)N=c1sc2ccccc2n1C)N1C(=O)C2CC=CCC2C1=O (stereo partly specified)	TDP1 cell noCPT inconclusive (no result: ELG1 DNA repair, RORgamma inh, VP16 counter)
O=C(CC[C@H]1O[C@@H](n2cnc3c(NC(=O)c4ccccc4)ncnc32)[C@H](O)[C@@H]1O)NCCCN1CCOCC1	none (no result: ELG1 DNA repair, RORgamma inh, VP16 counter)
Cc1cc(=O)c2c(o1)C(=O)c1occc1C2=O	TDP1 cell noCPT 15µM, DT40 TDP1 CPT 18µM (no result: ELG1 DNA repair, RORgamma inh, VP16 counter)
O=C(Nc1ccccc1)N1CC2(CCN(C(=O)c3cccc(F)c3)CC2)C1	none (no result: ELG1 DNA repair, IL-1B inflam inh)
Cc1[nH]c2c(ccc3ccccc32)c1C1C(CCN)C1(C)C (stereo unspecified)	IL-1B inflam inh inconclusive, TDP1 cell noCPT 23µM, DT40 TDP1 CPT inconclusive
Cc1ccc2nc(N/N=C\c3ccc([N+](=O)[O-])o3)nc(-c3ccccc3)c2c1	ELG1 DNA repair 21µM, IL-1B inflam inh -59, TDP1 cell noCPT inconclusive, RORgamma inh 10µM, DT40 TDP1 CPT 23µM
O=C(CCN1C(=O)/C(=C/c2ccccc2Cl)SC1=S)NC1CCS(=O)(=O)C1 (stereo unspecified)	ELG1 DNA repair inconclusive
O=C(NCc1ccccc1)NC(=O)c1ccccc1F	none
CCc1ccccc1OCc1nc2ccc(S(=O)(=O)N3CCOCC3)cc2[nH]1	ELG1 DNA repair inconclusive, TDP1 cell noCPT inconclusive, DT40 TDP1 CPT 23µM
CNC(=O)/C(C#N)=C/c1ccc(-c2nc3ccccc3s2)o1	ELG1 DNA repair inconclusive, TDP1 cell noCPT inconclusive (no result: IL-1B inflam inh)
O=C(CC[C@H]1O[C@@H](n2ccc(=O)[nH]c2=O)[C@H](O)[C@@H]1O)N[C@@H](Cc1ccccc1)C(=O)NCC1CCCCC1	none (no result: ELG1 DNA repair, RORgamma inh, VP16 counter)
O=C(NCc1nc2ccccc2[nH]1)C1=C[C@@H](c2csc3ccccc23)C[C@@H](OCCCCO)O1	ELG1 DNA repair 23µM, TDP1 cell noCPT inconclusive, DT40 TDP1 CPT inconclusive
Cn1cc(-c2cc3n(n2)CCC(=O)N3CCCC(=O)Nc2ccccc2Cl)c2ccccc21	TDP1 cell noCPT 18.4µM, DT40 TDP1 CPT 18.4µM (no result: ELG1 DNA repair, IL-1B inflam inh, RORgamma inh, VP16 counter)
Cc1cc(C)cc(NC(=O)CSc2nnc(-c3ccc(S(=O)(=O)N4CCCC4)cc3)o2)c1	none
COC(=O)c1cnc(Nc2nc(C(N)Cc3ccccc3)cs2)nc1C(F)(F)F (stereo unspecified)	IL-1B inflam inh inconclusive, TDP1 cell noCPT 20.6µM, DT40 TDP1 CPT 23.1µM (no result: ELG1 DNA repair, RORgamma inh, VP16 counter)
COc1ccc(NC(=O)CCCN2C(=O)CCn3nc(-c4cn(C)c5ccccc45)cc32)cc1	TDP1 cell noCPT 18.4µM, DT40 TDP1 CPT 23.1µM (no result: ELG1 DNA repair, IL-1B inflam inh, RORgamma inh, VP16 counter)
CCOC(=O)C1=CN(Cc2ccco2)S(=O)(=O)N(CC)C1c1cccc(OC)c1 (stereo unspecified)	none (no result: RORgamma inh, VP16 counter)
S=C(NC1CCCCC1)N1CCN(c2ccccn2)CC1	TDP1 cell noCPT inconclusive
CCOc1ccccc1N(CC(=O)NCCSc1ccccc1)S(=O)(=O)c1ccccc1	TDP1 cell noCPT 10µM, DT40 TDP1 CPT inconclusive (no result: ELG1 DNA repair, IL-1B inflam inh, RORgamma inh, VP16 counter)
